The text below walks through data of PubChem BioAssay.

The target in experiment [1] is Tumor necrosis factor receptor superfamily member 10B (Homo sapiens) (UniProt O14763). In words: viability loss of caspase-8 NB7 cells with TRAIL – with/without TRAIL, luminescence panel, confirmation (AID 651596). The settings on record: NB7 neuroblastoma + caspase-8, TRAIL sensitization, NB7 Caspase-8, with TRAIL, mean of runs, at 10 µM, stronger effect = higher value.
Assay in experiment [2]: as above
Particulars: NB7 neuroblastoma + caspase-8, without TRAIL, NB7 Caspase-8, without TRAIL, mean of runs, at 10 µM.

Chain of Tumor necrosis factor receptor superfamily member 10B (Homo sapiens) (O14763 whole entry, looked up): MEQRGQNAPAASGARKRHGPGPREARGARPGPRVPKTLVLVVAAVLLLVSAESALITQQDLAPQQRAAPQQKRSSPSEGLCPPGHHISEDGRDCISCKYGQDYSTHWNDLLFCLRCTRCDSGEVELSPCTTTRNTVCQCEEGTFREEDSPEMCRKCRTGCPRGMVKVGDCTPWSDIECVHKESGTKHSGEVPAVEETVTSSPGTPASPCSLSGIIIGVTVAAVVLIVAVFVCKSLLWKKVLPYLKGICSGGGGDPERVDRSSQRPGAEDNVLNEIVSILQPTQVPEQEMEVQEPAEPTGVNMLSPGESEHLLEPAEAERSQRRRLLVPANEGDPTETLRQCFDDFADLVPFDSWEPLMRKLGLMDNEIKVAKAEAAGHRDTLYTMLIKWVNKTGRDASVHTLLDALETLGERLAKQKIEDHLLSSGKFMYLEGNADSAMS

As to `CCC(C)c1ccc(NC(=O)c2cccs2)cc1` (centres undefined), the results for the activity in experiment [1] and in experiment [2] were 72.8% and 68.1%, respectively.
In the case of `CC(C)c1ccc(/C=C/C(=O)Nc2nncs2)cc1`, the results for the activity in experiment [1] and in experiment [2] were 57.7% and 66.2%, respectively.
On the same counts, the results for `Cc1cc(NC(=O)CSc2nnc(-c3ccc4c(c3)OCCO4)o2)no1` are 52.1% and 58.8%.
Take `CCC1CCCCN1Cc1nc(Cc2ccccc2Cl)no1` (centres undefined): the activity in experiment [1] is -9.55%; in experiment [2] it was -33.1%.
The corresponding values for `CC1CCCN(c2ncnc3c2cnn3-c2ccccc2)C1` (centres undefined) are 86.1% and 85.1%.
Take `c1ccc2nc(-c3ccc(N4CCOCC4)cc3)ccc2c1`: the values for the activity in experiment [1] and in experiment [2] were 72.2% and 69%, respectively.
On the same counts, the results for `COc1ccc(C(C(=O)NC2CCCCC2)N(C(=O)CCl)c2ccc(C)cc2)cc1` (centres undefined) are 99.5% and 99.3%.
As for `Clc1ccc(OCc2nn3c(C4CCCCC4)nnc3s2)cc1`, the activity in experiment [1] was found to be 49.8%; in experiment [2] it was 71.2%.
On the same counts, the results for `NC(Cc1ccc(C(F)(F)F)cc1)c1csc(Nc2nncc3ccccc23)n1` (centres undefined) are 38.8% and 89.1%.
On the same counts, the results for `CN(C)CC(O)c1ccc(C=Cc2ccc(Cl)cc2)cc1` (centres undefined) are 98.3% and 97.2%.
As to `CCCNC(=O)c1ccc(-c2nc3ccccc3s2)s1`, the results for the activity in experiment [1] and in experiment [2] were 87.8% and 83.5%, respectively.
For `COc1ccc(C(=O)O/N=C(\N)Cc2ccc(Cl)cc2)cc1OC`, the activity in experiment [1] is 99.3%; in experiment [2], 95.8%.
Regarding `CCCCCCCN(C(=O)CCl)c1cccc(C)c1`, the activity in experiment [1] and in experiment [2] was 99% throughout.
With `Nc1nc(N)c2cc(Sc3ccc4ccccc4c3)ccc2n1`, the activity in experiment [1] is 61%; in experiment [2] it was 73.9%.
For the compound `Cc1csc(NC(=S)NC(=O)c2ccccc2)n1`, the activity in experiment [1] worked out at 67.7%; in experiment [2], 53.1%.
On the same counts, the results for `CC(C)(C)OC(=O)NCCCC[C@H](NC(=O)c1nc[nH]c1C(=O)NC(c1ccccc1)c1ccccc1)C(=O)OC(C)(C)C` are 67% and 23.8%.
On the same counts, the results for `CCCc1cc(=O)[nH]c(SCC(=O)c2c(N)n(CC(C)C)c(=O)n(C)c2=O)n1` are 80.5% and 83.7%.
